Assay results published in PubChem BioAssay (EPA / NIEHS).
Where “and” joins values, the source holds several entries; their conditions need not be identical. Identical values can stand only once. Records with an inconclusive call do not appear. Calls of active or inactive are those of the source. How the source made its calls, unless noted: active means hit-call score of the fitted dose curve at least 0.9, where 1 is the maximum; inactive means score below 0.9.

Tests used:
[1] = read-out: Monocyte Chemoattractant Protein-1 (MCP1), CCL2 (gene 6347); assay: BSK_SAg_MCP1: BioMAP Diversity Plus: SAg Assay for Monocyte Chemoattractant Protein-1 (MCP1) Biomarker Activity (AID 2283090); settings: primary human HUVEC with PBMC; actives raise or lower the signal
Outline: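 MCP-1 levels in the endothelial–PBMC SAg co-culture were quantified by ELISA at 24 h post-dosing; both increases and decreases versus DMSO scored. Cytotoxicity monitored by SRB total protein in parallel cultures.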

[2] = read-out: E-selectin (Homo sapiens) (UniProt P16581); assay: BSK_SAg_Eselectin: BioMAP Diversity Plus: SAg Assay for Eselectin Biomarker Activity (AID 2283091); settings: primary human HUVEC with PBMC; actives raise or lower the signal
Outline: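 Human umbilical vein endothelial cells co-cultured with peripheral blood mononuclear cells, SAg system. E-selectin is measured by ELISA 24 h after dosing and fitted bidirectionally against DMSO. Cytotoxicity is checked by SRB staining of parallel cultures.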

[3] = read-out: Monokine induced gamma interferon (MIG), CXCL9 (gene 4283); assay: BSK_SAg_MIG: BioMAP Diversity Plus: SAg Assay for Monokine induced gamma interferon (MIG) Biomarker Activity (AID 2283092); settings: primary human HUVEC with PBMC; actives raise or lower the signal
Outline: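 Endothelial cells and PBMC were co-cultured, exposed to test chemicals, and sampled 24 h later. MIG was measured by ELISA, and responses were fitted in both directions relative to DMSO.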

[4] = BSK_SAg_PBMCCytotoxicity: PBMC Cytotoxicity Assessment in the BioMAP Diversity Plus: SAg Assay (AID 2283093); settings: primary human HUVEC with PBMC;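 further: PBMC viability measured as Alamar Blue reduction fluorescence at 546/580 nm; fitted both ways against DMSO so a hit may be loss or gain of signal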;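 on AC50: PBMC superantigen activated with SEB plus TSST-1 one hour after compound addition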
Outline: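 HUVEC/PBMC co-culture; PBMC exposed to chemical 1 h before SEB and TSST-1 activation (20 ng/mL each), incubated 90 h, then Alamar Blue 6 h, fluorescence 546/580 nm. Bidirectional fit versus DMSO baseline.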

[5] = BSK_SAg_Proliferation: Cell Proliferation Assessment in the BioMAP Diversity Plus: SAg Assay (AID 2283095); settings: primary human HUVEC with PBMC;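 further: relative cell number as total protein by SRB absorbance in sub-confluent culture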
Outline: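 Readout is SRB-stained protein (560 nm) in a primary human HUVEC and PBMC co-culture; sub-confluent cultures are read at 96 h. Activity is fitted bidirectionally using DMSO as baseline.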

[6] = BSK_SAg_SRB: Viability Assessment in the BioMAP Diversity Plus: SAg Assay (AID 2283096); settings: primary human HUVEC with PBMC;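 further: cells read one day after compound addition; hits may be either gain or loss of signal compared with DMSO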
Outline: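 Human umbilical vein endothelial cells co-cultured with PBMC, read 24 h after compound dosing. Total protein measured by sulforhodamine B staining (0.1% SRB after 10% TCA fixation, absorbance 560 nm); bidirectional fit versus DMSO baseline.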

[7] = target: human CYP19A1, CYP19A1 (gene 1588) (UniProt P11511); assay: NVS_ADME_hCYP19A1: NovaScreen (NVS) CYP450-related Enzyme Activity (ADME) Assay for human CYP19A1 (AID 2283098; active means hit-call score of the fitted dose curve at least 0.9, where 1 is the maximum;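 on AC50: potency for inhibitors seen as loss of fluorescent enzyme signal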)
human CYP19A1, CYP19A1 (gene 1588), sequence (P11511 whole entry, looked up): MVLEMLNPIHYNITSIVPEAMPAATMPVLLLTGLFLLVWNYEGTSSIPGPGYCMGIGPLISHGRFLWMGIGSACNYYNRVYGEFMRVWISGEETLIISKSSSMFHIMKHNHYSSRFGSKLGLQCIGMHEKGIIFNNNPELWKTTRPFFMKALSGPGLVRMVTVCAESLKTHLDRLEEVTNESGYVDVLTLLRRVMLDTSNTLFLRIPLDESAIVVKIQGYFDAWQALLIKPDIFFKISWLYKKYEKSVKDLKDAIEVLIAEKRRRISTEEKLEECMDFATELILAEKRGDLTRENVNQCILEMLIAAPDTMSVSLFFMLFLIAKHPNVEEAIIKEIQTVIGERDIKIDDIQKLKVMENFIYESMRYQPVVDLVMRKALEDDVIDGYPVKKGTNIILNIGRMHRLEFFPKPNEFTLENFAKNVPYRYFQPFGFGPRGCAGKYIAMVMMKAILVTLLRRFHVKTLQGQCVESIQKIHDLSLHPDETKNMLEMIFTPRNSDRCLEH
Outline: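 Recombinant enzyme in a cell-free format, read 0.5 h after dosing by fluorescence from a fluorogenic substrate. Loss of signal was fitted against acetonitrile as baseline. Primary screen in duplicate at 10 uM, actives then tested in concentration series.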

[8] = target: human CYP1A2, CYP1A2 (gene 1544) (UniProt P05177); assay: NVS_ADME_hCYP1A2: NovaScreen (NVS) CYP450-related Enzyme Activity (ADME) Assay for human CYP1A2 (AID 2283102; active means hit-call score of the fitted dose curve at least 0.9, where 1 is the maximum;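 on AC50: potency for inhibition since loss of fluorescence marks reduced CYP1A2 activity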)
human CYP1A2, CYP1A2 (gene 1544), sequence (P05177 whole entry, looked up): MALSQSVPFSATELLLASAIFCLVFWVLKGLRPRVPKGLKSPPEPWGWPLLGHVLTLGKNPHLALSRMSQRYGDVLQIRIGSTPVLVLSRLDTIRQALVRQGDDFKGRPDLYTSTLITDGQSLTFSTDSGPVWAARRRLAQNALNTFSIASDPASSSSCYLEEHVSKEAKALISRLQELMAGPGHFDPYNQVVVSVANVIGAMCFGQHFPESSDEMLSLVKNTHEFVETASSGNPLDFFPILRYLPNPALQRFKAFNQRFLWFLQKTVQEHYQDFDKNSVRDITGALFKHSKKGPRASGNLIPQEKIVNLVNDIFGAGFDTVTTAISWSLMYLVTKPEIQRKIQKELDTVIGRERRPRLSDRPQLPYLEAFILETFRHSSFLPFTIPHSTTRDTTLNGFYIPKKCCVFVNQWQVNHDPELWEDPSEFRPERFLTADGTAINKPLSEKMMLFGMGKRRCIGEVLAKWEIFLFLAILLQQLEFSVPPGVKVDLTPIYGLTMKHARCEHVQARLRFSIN
Outline: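 Recombinant human CYP1A2 from insect cells, cell-free, fluorogenic substrate; read 0.5 h after dosing with loss of fluorescence signal indicating inhibition. Primary screen in duplicate at 10 uM, acetonitrile as negative control.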

[9] = target: human CYP2A6, CYP2A6 (gene 1548) (UniProt P11509); assay: NVS_ADME_hCYP2A6: NovaScreen (NVS) CYP450-related Enzyme Activity (ADME) Assay for human CYP2A6 (AID 2283099; active means hit-call score of the fitted dose curve at least 0.9, where 1 is the maximum)
human CYP2A6, CYP2A6 (gene 1548), sequence (P11509 whole entry, looked up): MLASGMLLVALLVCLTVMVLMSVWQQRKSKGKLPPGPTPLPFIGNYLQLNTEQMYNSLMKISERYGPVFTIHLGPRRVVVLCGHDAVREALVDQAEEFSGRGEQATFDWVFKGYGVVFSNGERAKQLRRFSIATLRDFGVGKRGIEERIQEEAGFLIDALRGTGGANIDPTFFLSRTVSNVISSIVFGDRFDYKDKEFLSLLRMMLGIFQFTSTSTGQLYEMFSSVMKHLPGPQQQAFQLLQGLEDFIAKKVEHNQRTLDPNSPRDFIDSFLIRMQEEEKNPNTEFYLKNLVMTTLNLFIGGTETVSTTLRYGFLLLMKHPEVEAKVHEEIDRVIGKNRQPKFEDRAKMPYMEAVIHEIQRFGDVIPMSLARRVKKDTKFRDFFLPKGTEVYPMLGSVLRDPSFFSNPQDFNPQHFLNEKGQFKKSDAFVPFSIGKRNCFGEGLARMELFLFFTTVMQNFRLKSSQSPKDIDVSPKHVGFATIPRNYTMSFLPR
Outline: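 Recombinant human CYP2A6 expressed in insect cells, cell-free; fluorogenic substrate turnover read by fluorescence intensity 0.5 h after dosing. Primary screen 10 uM in duplicate, then concentration-response up to 20 uM; acetonitrile as negative control.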

Measured: AC50

E-selectin (Homo sapiens), sequence (P16581 whole entry, looked up): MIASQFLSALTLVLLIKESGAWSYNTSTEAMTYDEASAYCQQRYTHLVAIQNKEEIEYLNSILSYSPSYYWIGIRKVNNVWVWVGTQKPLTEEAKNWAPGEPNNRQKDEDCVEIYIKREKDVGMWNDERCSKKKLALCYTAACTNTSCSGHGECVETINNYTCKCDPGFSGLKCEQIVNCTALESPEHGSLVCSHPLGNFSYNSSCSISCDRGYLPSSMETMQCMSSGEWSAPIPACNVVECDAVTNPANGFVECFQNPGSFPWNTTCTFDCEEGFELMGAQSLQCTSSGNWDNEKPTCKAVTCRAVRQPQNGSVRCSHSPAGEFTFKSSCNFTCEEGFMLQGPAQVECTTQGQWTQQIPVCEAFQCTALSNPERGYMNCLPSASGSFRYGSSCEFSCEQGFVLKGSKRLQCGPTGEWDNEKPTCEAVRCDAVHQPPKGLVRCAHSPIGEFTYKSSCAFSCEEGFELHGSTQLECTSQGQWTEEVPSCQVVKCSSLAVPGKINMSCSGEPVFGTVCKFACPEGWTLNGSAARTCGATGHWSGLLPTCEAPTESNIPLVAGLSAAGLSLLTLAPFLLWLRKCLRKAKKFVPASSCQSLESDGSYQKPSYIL

CNc1cnn(-c2cccc(C(F)(F)F)c2)c(=O)c1Cl
active: [2] 19.2 µM | [4] 7.99 µM | [8] 5.43 µM
inactive: [1] | [3] | [5] | [6] | [7]

CC[C@H](C)[C@H]1O[C@]2(C=C[C@@H]1C)C[C@@H]1C[C@@H](C/C=C(\C)[C@@H](O[C@H]3C[C@H](OC)[C@@H](O[C@H]4C[C@H](OC)[C@@H](NC)[C@H](C)O4)[C@H](C)O3)[C@@H](C)/C=C/C=C3\CO[C@@H]4[C@H](O)C(C)=C[C@@H](C(=O)O1)[C@]34O)O2
active: [1] 3.38 µM | [2] 4.95 µM | [3] 8.62 µM | [4] 2.6 µM | [5] 1.69 µM | [6] 5.06 µM
inactive: [7]

CCCSP(=O)(OCC)Oc1ccc(Br)cc1Cl (stereo not drawn)
active: [2] 25.5 µM | [3] 36.5 µM | [4] 32.9 µM | [5] 29.3 µM | [6] 11.7 µM | [8] 5.19 µM

C#CC(C)(C)NC(=O)c1cc(Cl)cc(Cl)c1
active: [8] 10 µM
inactive: [1] | [2] | [3] | [4] | [5] | [6] | [7]

CCCOCC(=Nc1ccc(Cl)cc1C(F)(F)F)n1ccnc1
active: [1] 26 µM | [2] 11.6 µM | [3] 32.4 µM | [4] 31 µM | [5] 24.5 µM | [6] 27.9 µM | [7] 0.999 µM | [8] 7.01 µM
inactive: [9]

CCOP(=S)(OCC)OC(Cl)C(Cl)(Cl)Cl (stereo not drawn)
active: [2] 31.2 µM | [4] 29.9 µM | [5] 33.5 µM | [6] 13 µM
inactive: [1] | [3]

CN(C)C(=O)Nc1cccc(C(F)(F)F)c1
active: [8] 5.3 µM
inactive: [1] | [2] | [3] | [4] | [5] | [6]

CCCCN(CC)c1c([N+](=O)[O-])cc(C(F)(F)F)cc1[N+](=O)[O-]
inactive: [1] | [3] | [6]
active: [2] 27.6 µM | [4] 24.4 µM | [5] 18.9 µM | [7] 1.93 µM

CC1=NNC(=O)N(/N=C/c2cccnc2)C1
inactive: [1] | [2] | [3] | [4] | [5] | [6]

CSC1=N[C@@](C)(c2ccccc2)C(=O)N1Nc1ccccc1
active: [1] 20 µM | [2] 8.29 µM | [4] 7.23 µM | [5] 9.67 µM
inactive: [3] | [6]

CCC(=O)Nc1ccc(Cl)c(Cl)c1
inactive: [1] | [2] | [3] | [4] | [5] | [6]
active: [8] 2.03 µM

CC(Oc1cccc(Cl)c1)C(=O)O (stereo not drawn)
inactive: [1] | [2] | [3] | [4] | [5] | [6]

Cc1nn(-c2cc(NS(C)(=O)=O)c(Cl)cc2Cl)c(=O)n1C(F)F
inactive: [1] | [2] | [3] | [4] | [5] | [6]

CCc1cccc(C)c1N(C(=O)CCl)C(C)COC (stereo not drawn)
inactive: [1] | [2] | [3] | [4] | [5] | [6] | [7]

C[Si](Cn1cncn1)(c1ccc(F)cc1)c1ccc(F)cc1
active: [1] 28.9 µM | [2] 19.8 µM | [5] 22.5 µM | [7] 3.78 µM | [9] 1.75 µM
inactive: [3] | [4] | [6]

CCCSP(=O)(OCC)SCCC
inactive: [1] | [2] | [3] | [4] | [5] | [6] | [7]

CN1COCN(Cc2cnc(Cl)s2)C1=N[N+](=O)[O-]
inactive: [1] | [2] | [3] | [4] | [5] | [6]

O=c1ccc(=O)[nH][nH]1
inactive: [1] | [2] | [3] | [4] | [5] | [6]

Cc1cc(C2CC2)nc(Nc2ccccc2)n1
active: [2] 34.4 µM | [4] 7.66 µM | [5] 34.3 µM | [6] 15 µM | [8] 2.87 µM
inactive: [1] | [3]

CCCCOC(=O)c1ccccc1C(=O)O
inactive: [1] | [2] | [3] | [4] | [5] | [6] | [7] | [8]

O=[N+]([O-])c1cc(C(F)(F)F)c(Cl)c([N+](=O)[O-])c1Nc1ncc(C(F)(F)F)cc1Cl
inactive: [8]
active: [1] 2.24 µM and 3.79 µM | [2] 1.51 µM and 2.65 µM | [3] 3.49 µM and 2.45 µM | [4] 814 nM and 2.03 µM | [5] 318 nM and 526 nM | [6] 3.84 µM

CCOP(=S)(Oc1cnc(C(C)(C)C)nc1)OC(C)C (stereo not drawn)
active: [1] 30.7 µM | [2] 31.4 µM | [3] 33.3 µM | [4] 36.7 µM | [5] 36.6 µM | [6] 34.3 µM

CCOC(=O)COc1cc(-c2nn(C)c(OC(F)F)c2Cl)c(F)cc1Cl
inactive: [1] | [2] | [3] | [4] | [5] | [6]

CON=C(C(=O)OC)c1ccccc1CON=C(C)c1cccc(C(F)(F)F)c1
active: [1] 4.09 µM | [2] 2.08 µM | [3] 8.87 µM | [4] 1.59 µM | [5] 3.9 µM | [6] 3.82 µM
